The nature of assay [1]: antimalarial activity against Dd2 strain (AID 2302;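 active means growth inhibition above 50% at the single 2 µM test dose, taken to imply half-maximal potency below 2 µM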;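 further: 0% = DMSO untreated growth and 100% = chloroquine plus artemisinin killed control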). The conditions noted are these: P. falciparum Dd2 in RBCs, LDH growth readout, 72 h; at 2 µM; stronger effect = higher value.
Assay [2] is described as follows: human hepatoma cell viability loss – ATP luminescence, cytotoxicity control for P. falciparum antimalarial project, primary screen (AID 2303;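 active means inhibition above 50%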;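 further: 0% = DMSO wells and 100% = digitonin-killed cells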). The conditions noted are these: HepG2 viability, 24-48 h, at 10 µM, stronger effect = higher value.
Assay [3] has as its target L-lactate dehydrogenase (Plasmodium falciparum (isolate CDC / Honduras)) (UniProt Q27743). Put plainly: PfLDH activity inhibition – cell lysate, 3D7 strain, counter-screen for P. falciparum growth inhibition project (AID 2304).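 Further: 0% = vehicle and 100% = reference inhibitor.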 The conditions noted are these: P. falciparum 3D7 crude extract, LDH APAD/NBT absorbance; at 2 µM; stronger effect = higher value.
Assay [4] is described as follows: inhibition of 3D7 malaria parasite growth – strain 3D7 (AID 2306).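 Further: 0% = DMSO wells and 100% = chloroquine plus artemisinin control wells.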 The settings on record: P. falciparum 3D7 erythrocytic growth, LDH absorbance, 72 h; at 2 µM; stronger effect = higher value.
Assay [5] has as its target Calcium-dependent protein kinase 1 (Plasmodium falciparum (isolate 3D7)) (UniProt P62344). Put plainly: PfCDPK1 kinase inhibitors, biochemical, TCAMS library (AID 1159585; cut-off not given, nearly all actives have IC50 up to about 0.98 µM;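 further: inhibitors leave more ATP so luminescence rises with inhibition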). The conditions noted are these: recombinant PfCDPK1, Kinase-Glo ATP depletion luminescence.
Assay [6] addresses Plasmodium falciparum protein kinase 6 (PK6, PF3D7_1337100) (UniProt Q8IDW1). Nature of the assay: PfPK6 kinase inhibitors, biochemical, TCAMS library (AID 1159586). The settings on record: recombinant PfPK6, Kinase-Glo ATP depletion luminescence.
The target of assay [7] is Protein kinase 7 (PK7), Plasmodium falciparum 3D7 (PF3D7_0213400) (UniProt Q7YTF7). Put plainly: inhibition of Plasmodium PK7 catalytic activity – biochemical, TCAMS antimalarial set, Kinase-Glo luminescence (AID 1159587). The conditions noted are these: recombinant PfPK7, Kinase-Glo ATP depletion luminescence.
Chain of Protein kinase 7 (PK7), Plasmodium falciparum 3D7 (PF3D7_0213400) (Q7YTF7 1-343): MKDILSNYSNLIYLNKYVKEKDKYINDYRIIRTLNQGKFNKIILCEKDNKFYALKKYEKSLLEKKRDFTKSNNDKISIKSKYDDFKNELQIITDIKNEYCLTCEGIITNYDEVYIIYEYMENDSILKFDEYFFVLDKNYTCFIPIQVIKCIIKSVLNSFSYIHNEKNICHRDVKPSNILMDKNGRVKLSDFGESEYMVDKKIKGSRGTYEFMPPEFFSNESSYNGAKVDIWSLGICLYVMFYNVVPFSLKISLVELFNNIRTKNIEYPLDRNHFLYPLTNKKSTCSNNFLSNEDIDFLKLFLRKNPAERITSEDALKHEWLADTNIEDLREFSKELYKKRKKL
For assay [8], the target named is Calcium-dependent protein kinase 4 (Plasmodium falciparum (isolate 3D7)) (UniProt Q8IBS5). Nature of the assay: PfCDPK4 kinase inhibitors, biochemical, TCAMS library (AID 1159588; cut-off not given, nearly all actives have IC50 up to about 0.91 µM). The conditions noted are these: recombinant PfCDPK4, Kinase-Glo ATP depletion luminescence.
Chain of Calcium-dependent protein kinase 4 (Plasmodium falciparum (isolate 3D7)) (Q8IBS5 whole entry, looked up): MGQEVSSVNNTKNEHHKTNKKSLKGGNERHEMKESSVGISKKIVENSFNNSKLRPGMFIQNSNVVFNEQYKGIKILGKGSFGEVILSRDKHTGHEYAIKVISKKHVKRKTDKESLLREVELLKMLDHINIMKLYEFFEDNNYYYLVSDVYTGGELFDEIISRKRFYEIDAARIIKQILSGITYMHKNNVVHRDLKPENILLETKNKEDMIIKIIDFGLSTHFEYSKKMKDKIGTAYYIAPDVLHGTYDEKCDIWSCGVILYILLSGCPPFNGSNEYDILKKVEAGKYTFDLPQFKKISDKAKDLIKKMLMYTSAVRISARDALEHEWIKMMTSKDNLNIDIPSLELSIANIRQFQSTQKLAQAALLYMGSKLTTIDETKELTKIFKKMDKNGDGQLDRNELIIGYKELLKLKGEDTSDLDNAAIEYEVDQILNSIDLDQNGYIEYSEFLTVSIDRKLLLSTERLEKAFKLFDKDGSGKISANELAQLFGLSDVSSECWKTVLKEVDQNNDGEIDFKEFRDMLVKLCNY

Unmarked numbers belong to inactive results. For part of these data: Measured potencies and affinities stand elsewhere. Active and inactive are the calls of the source. Unless noted, how the calls were made is not given here.

Chain of L-lactate dehydrogenase (Plasmodium falciparum (isolate CDC / Honduras)) (Q27743 whole entry, looked up): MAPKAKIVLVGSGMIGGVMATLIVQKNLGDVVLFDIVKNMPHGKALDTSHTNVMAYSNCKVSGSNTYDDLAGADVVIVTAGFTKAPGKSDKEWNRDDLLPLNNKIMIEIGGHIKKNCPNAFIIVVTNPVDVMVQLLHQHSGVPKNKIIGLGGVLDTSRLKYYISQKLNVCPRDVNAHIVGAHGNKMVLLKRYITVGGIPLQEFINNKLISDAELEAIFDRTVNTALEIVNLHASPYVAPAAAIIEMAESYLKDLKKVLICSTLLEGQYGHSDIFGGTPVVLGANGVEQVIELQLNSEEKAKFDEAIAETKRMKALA
Chain of Calcium-dependent protein kinase 1 (Plasmodium falciparum (isolate 3D7)) (P62344 whole entry, looked up): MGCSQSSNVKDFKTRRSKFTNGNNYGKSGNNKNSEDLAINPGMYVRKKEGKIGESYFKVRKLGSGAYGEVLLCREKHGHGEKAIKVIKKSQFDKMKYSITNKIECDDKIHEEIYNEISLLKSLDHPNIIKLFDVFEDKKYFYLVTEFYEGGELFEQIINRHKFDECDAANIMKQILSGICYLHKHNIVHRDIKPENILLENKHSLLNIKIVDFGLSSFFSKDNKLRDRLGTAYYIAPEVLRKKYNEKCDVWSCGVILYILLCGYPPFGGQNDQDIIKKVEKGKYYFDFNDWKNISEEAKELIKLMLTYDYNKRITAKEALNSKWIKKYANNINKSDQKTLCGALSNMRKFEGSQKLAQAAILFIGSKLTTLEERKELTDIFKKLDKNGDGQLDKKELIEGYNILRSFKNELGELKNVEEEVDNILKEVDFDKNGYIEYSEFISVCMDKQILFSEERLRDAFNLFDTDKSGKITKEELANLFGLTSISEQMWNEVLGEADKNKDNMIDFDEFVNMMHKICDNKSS
Chain of Plasmodium falciparum protein kinase 6 (PK6, PF3D7_1337100) (Q8IDW1 1-305): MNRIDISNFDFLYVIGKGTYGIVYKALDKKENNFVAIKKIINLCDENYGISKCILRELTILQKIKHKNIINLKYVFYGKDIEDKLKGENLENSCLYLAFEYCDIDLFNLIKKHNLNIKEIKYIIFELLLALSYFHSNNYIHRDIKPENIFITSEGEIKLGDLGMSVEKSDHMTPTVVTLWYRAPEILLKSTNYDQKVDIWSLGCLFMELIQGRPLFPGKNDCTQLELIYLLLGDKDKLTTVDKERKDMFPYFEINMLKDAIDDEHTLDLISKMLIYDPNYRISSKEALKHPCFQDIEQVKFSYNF

As for `COc1ccc(S(=O)(=O)N(c2cc(Br)cc3c2OCC3)S(=O)(=O)c2ccc(OC)c(N3CCN(C)CC3)c2)cc1N1CCN(C)CC1`, the growth inhibition in assay [1] is 98% (active); in assay [4], 81% (active). In addition, the figures for the inhibition in assay [2] and in assay [3] were 67% (active) and -8%, respectively. Also, the result in assay [5], in assay [6], in assay [7] and in assay [8] was inactive.
As for `Cc1cccc(CNc2nc(C)cc(N[C@@H](CC(C)C)C(=O)NCCOc3ccccc3)n2)c1`, the growth inhibition was 35% in assay [1] and 93% (active) in assay [4]. Besides, the inhibition was 15% in assay [2] and -1% in assay [3]. In addition, the result in assay [5], in assay [6], in assay [7] and in assay [8] was inactive.
Regarding `c1cncc(CCNCc2cccc(-c3ccc(-c4nc5ccccc5[nH]4)s3)c2)c1`, the results for the growth inhibition in assay [1] and in assay [4] were 97% (active) and 100% (active), respectively. Moreover, the inhibition in assay [2] is 8%; in assay [3], -1%. The outcome in assay [5], in assay [6], in assay [7] and in assay [8] was inactive.
For the compound `CCCCCCc1ncc(-c2cc3cc(O)c(-c4ccccc4)cc3oc2=O)s1`, the growth inhibition in assay [1] is 63% (active); in assay [4] it was 90% (active). The inhibition in assay [2] is 4%; in assay [3] it was -8%. Moreover, the result in assay [5], in assay [6], in assay [7] and in assay [8] was inactive.
As to `O=C(Nc1ccc(Br)cc1)c1cc(Br)ccc1NS(=O)(=O)c1ccc(C(F)(F)F)cc1`, the growth inhibition in assay [1] is 56% (active); in assay [4], 100% (active). Also, the results for the inhibition in assay [2] and in assay [3] were 53% (active) and 2%, respectively. The outcome in assay [5], in assay [6], in assay [7] and in assay [8] was inactive.
With `COc1ccc(CCN(C)CCOc2ccc(NC(=O)c3cccc4c(=O)c5cc(SC)ccc5[nH]c34)cc2)cc1OC`, the growth inhibition in assay [1] was 82% (active); in assay [4] it was 97% (active). The inhibition in assay [2] is 52% (active); in assay [3], 0%. Besides, the outcome in assay [5], in assay [6], in assay [7] and in assay [8] was inactive.
Turning to `N=c1n(CCN2CCCCC2)c2ccccc2n1CC(=O)c1cccc([N+](=O)[O-])c1`, the growth inhibition was 0% in assay [1] and 94% (active) in assay [4]. For the same compound, the inhibition in assay [2] is 10%; in assay [3] it was -1%. For the same compound, the result in assay [5], in assay [6], in assay [7] and in assay [8] was inactive.
As for `Cc1ccc(CN2CCCN(Cc3cccc(NC(=O)c4cc5ccccc5s4)c3)CC2)cc1C`, the growth inhibition in assay [1] was 33%; in assay [4], 92% (active). Also, the inhibition in assay [2] was 44%; in assay [3] it was -3%. The result in assay [5], in assay [6], in assay [7] and in assay [8] was inactive.
Consider `CCOCCCNc1nc2cc(OC)c(OC)cc2c2nc(-c3ccccc3)nn12`, for which the growth inhibition was 98% (active) in assay [1] and 96% (active) in assay [4]. Moreover, the inhibition in assay [2] is 10%; in assay [3], -3%. In addition, the outcome in assay [5], in assay [6], in assay [7] and in assay [8] was inactive.
As to `CCCCCCCCNCC(O)c1cc(-c2ccc(Cl)cc2)nc2cc(C)ccc12` (stereo not drawn), the growth inhibition in assay [1] and in assay [4] was 99% (active) throughout. Further, the inhibition in assay [2] was 0%; in assay [3], -2%. Also, the outcome in assay [5], in assay [6], in assay [7] and in assay [8] was inactive.
Take `N#Cc1cccc(NC(=O)C2=C(CCc3ccc4c(c3)OCO4)NC(=O)NC2c2cccc(C#N)c2)c1` (stereo not drawn): the results for the growth inhibition in assay [1] and in assay [4] were 47% and 96% (active), respectively. Moreover, the inhibition in assay [2] was 3%; in assay [3], -1%. Besides, the result in assay [5], in assay [6], in assay [7] and in assay [8] was inactive.
Turning to `CC(C)c1sc(N2CCN(C)CC2)nc1C(=O)NCCc1ccc(Cl)c(Cl)c1`, the growth inhibition is 79% (active) in assay [1] and 98% (active) in assay [4]. Besides, the inhibition in assay [2] was 10%; in assay [3], -2%. The result in assay [5], in assay [6], in assay [7] and in assay [8] was inactive.
On to `O=C(Nc1ccc(-c2ccccc2)cc1)Nc1ccc2c(c1)CCNCC2`, for which the values for the growth inhibition in assay [1] and in assay [4] were 48% and 97% (active), respectively. Besides, the inhibition in assay [2] was 41%; in assay [3], -2%. Further, the result in assay [5], in assay [6], in assay [7] and in assay [8] was inactive.
As for `Cc1ccc(-c2cc3nc4c(c(NCCCn5ccnc5)n3n2)CCC4)cc1`, the growth inhibition in assay [1] was 21%; in assay [4], 94% (active). Moreover, the inhibition in assay [2] is 22%; in assay [3], -2%. The outcome in assay [5], in assay [6], in assay [7] and in assay [8] was inactive.
Regarding `COc1cccc(NC(=O)Nc2cc(-c3ccc4[nH]ncc4c3)cc3c2CNC3=O)c1`, the growth inhibition in assay [1] is 100% (active); in assay [4] it was 98% (active). Further, the inhibition was 3% in assay [2] and 5% in assay [3]. Besides, the outcome in assay [5], in assay [6], in assay [7] and in assay [8] was inactive.
For `COc1cccc(NC(=O)c2cc(Br)cc(N3CCN(c4ccncc4)CC3)c2)c1`, the growth inhibition was 79% (active) in assay [1] and 100% (active) in assay [4]. For the same compound, the figures for the inhibition in assay [2] and in assay [3] were 30% and 0%, respectively. Further, the result in assay [5], in assay [6], in assay [7] and in assay [8] was inactive.
As to `CCOC(=O)c1[nH]c(-c2ccc(-c3ccccc3)cc2)nc1N`, the growth inhibition was 2% in assay [1] and 98% (active) in assay [4]. The inhibition is -1% in assay [2] and 6% in assay [3]. Also, the result in assay [5], in assay [6], in assay [7] and in assay [8] was inactive.
With `Cc1cc(NC(=O)Nc2ccc3nc(C)oc3c2)c2cc(Cl)ccc2n1`, the growth inhibition in assay [1] is 57% (active); in assay [4] it was 100% (active). For the same compound, the figures for the inhibition in assay [2] and in assay [3] were -10% and -2%, respectively. Besides, the result in assay [5], in assay [6], in assay [7] and in assay [8] was inactive.
Regarding `Cc1nc(NC2=NCN(CCCN3CCOCC3)CN2)nc2c(C)cccc12`, the growth inhibition in assay [1] is 62% (active); in assay [4] it was 89% (active). Also, the inhibition is 17% in assay [2] and 4% in assay [3]. Besides, the result in assay [5], in assay [6], in assay [7] and in assay [8] was inactive.
In the case of `CN1CCc2ccc(NC(=O)Nc3cccc(C(=O)c4ccccc4)c3)cc2C1`, the growth inhibition in assay [1] was 16%; in assay [4] it was 83% (active). Moreover, the inhibition was 11% in assay [2] and -1% in assay [3]. Further, the result in assay [5], in assay [6], in assay [7] and in assay [8] was inactive.
`Cc1cc(-c2ccc(CNC3CCN(C)CC3)cc2)ccc1S(=O)(=O)NCc1ccccc1`: the results for the growth inhibition in assay [1] and in assay [4] were 97% (active) and 100% (active), respectively. Moreover, the inhibition in assay [2] was 52% (active); in assay [3] it was 5%. Also, the outcome in assay [5], in assay [6], in assay [7] and in assay [8] was inactive.
